From PubChem BioAssay (NCATS)
Inconclusive results are not listed. Calls of active or inactive are those of the source. Unless noted, the call rests on the fitted dose curve; in most records, active means well fitted curve in the direction sought with a large enough effect; inconclusive means small, poorly fitted or top-dose-only effect, or another doubt; inactive means no such curve, though single readings can be large; an effect the other way counts as inactive or inconclusive.

Experiments:
[1] = P-glycoprotein substrates identified in KB-3-1 adenocarcinoma cell line, qHTS therapeutic library screen (AID 1346986); further: nearly all actives have a fitted effect of over 60% in size;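 further: potency means the concentration at half of the fitted maximal effect; potency is for cytotoxicity meaning loss of cell viability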
Method in brief: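 KB-3-1 parental and colchicine-selected P-gp-overexpressing KB-8-5-11 cells (colchicine omitted during assay), 500 cells/well, dosed in dose-response for 72 h at 37 °C; CellTiter-Glo luminescence. Cytotoxic: curve class -1.1 to -2.4, max response >50%, AC50 < 10 uM.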

[2] = P-glycoprotein substrates identified in KB-8-5-11 adenocarcinoma cell line, qHTS therapeutic library screen (AID 1346987); further: nearly all actives have a fitted effect of over 65% in size; further: potency means the concentration at half of the fitted maximal effect
Method in brief: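 KB-8-5-11, a colchicine-selected P-gp-overexpressing KB-3-1 subline, was grown without colchicine for the assay. Cells were seeded at 500 cells/well, dosed in concentration-response and incubated 72 h at 37 degree C, 5% CO2. Viability was read by CellTiter-Glo luminescence.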

[3] = Primary qHTS for inhibitors of nuclear receptor binding SET domain protein 2 (NSD2) in an isogenic RCH-ACV NSD2 p.E1099K mutant (9B) (AID 1645876); further: nearly all actives have a fitted effect of over 70% in size; further: potency means the concentration at half of the fitted maximal effect
[4] = Primary qHTS for inhibitors of nuclear receptor binding SET domain protein 2 (NSD2) in an RCH-ACV wild type WT cells (2C) (AID 1645877); further: nearly all actives have a fitted effect of over 70% in size; further: potency means the concentration at half of the fitted maximal effect
[5] = target: Glutathione peroxidase 1 (Homo sapiens) (UniProt P07203); experiment: Primary qHTS Assay for Inhibitors of Recombinant Selenoprotein Glutathione Peroxidase 1 (GPX1) (AID 1845191); further: nearly all actives have a fitted effect of over 65% in size; further: potency means the concentration at half of the fitted maximal effect
Glutathione peroxidase 1 (Homo sapiens), sequence (P07203 whole entry, looked up): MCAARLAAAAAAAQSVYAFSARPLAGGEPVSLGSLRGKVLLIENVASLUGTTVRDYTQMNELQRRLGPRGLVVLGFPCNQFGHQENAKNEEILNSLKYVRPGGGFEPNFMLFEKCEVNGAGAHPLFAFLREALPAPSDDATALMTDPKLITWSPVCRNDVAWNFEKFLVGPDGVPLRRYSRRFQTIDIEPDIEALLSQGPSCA
Method in brief: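 GR-coupled assay: compounds preincubated 30 min at room temperature with GPX1, then reaction started with CHP; final 10 nM GPX1, 1 mM GSH, 0.5 mM CHP, 0.5 mM NADPH, 100 nM GR, 0.01% BSA, pH 7.5 Tris buffer. NADPH fluorescence (340/450 nm) read at 0 and 15 min.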

[6] = target: Phospholipid hydroperoxide glutathione peroxidase GPX4 (Homo sapiens) (UniProt P36969); experiment: Primary qHTS Assay for Inhibitors of Recombinant Selenoprotein Glutathione Peroxidase 4 (GPX4) (AID 1845192); conditions: outcome: dose series up to 50 µM unless noted; further: nearly all actives have a fitted effect of over 65% in size; further: potency means the concentration at half of the fitted maximal effect
Phospholipid hydroperoxide glutathione peroxidase GPX4 (Homo sapiens), sequence (P36969 whole entry, looked up): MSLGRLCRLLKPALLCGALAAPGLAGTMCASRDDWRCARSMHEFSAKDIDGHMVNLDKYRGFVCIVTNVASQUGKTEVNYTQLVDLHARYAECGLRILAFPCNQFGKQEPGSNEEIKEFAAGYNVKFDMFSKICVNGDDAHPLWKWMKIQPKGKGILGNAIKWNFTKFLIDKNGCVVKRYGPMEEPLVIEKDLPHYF
Method in brief: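 GR-coupled assay: recombinant GPX4 preincubated 30 min with compound at room temperature; final 200 nM GPX4, 1 mM GSH, 0.5 mM cumene hydroperoxide, 0.5 mM NADPH, 100 nM GR, 0.01% BSA, pH 7.5 Tris. NADPH fluorescence (340/450 nm) read at 0 and 15 min.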

[7] = qHTS drug screen for cell cycle checkpoint inhibitors in PARPi-resistant BRCA-mutant ovarian cancer cell lines. (AID 1963452; calls by dose curve); conditions: PEO1/OlaR viability, CellTiter-Glo luminescence, 96 h, stronger effect = lower value
Method in brief: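 PEO1, PEO4 and PEO1/OlaR ovarian cancer cells, 600 per well, exposed 96 h at 37C to a dilution series. Viability read by CellTiter-Glo luminescence, normalized to DMSO and empty wells; activity summarized as Z-AUC.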

[8] = Drug repurposing screens with cells derived from glioblastoma tumor samples (AID 1345199); conditions: GBM patient neurospheres viability, ATP luminescence, 48 h; for Potency: tumour line A; further: potency means the concentration at half of the fitted maximal effect; on activity, negative = cell killing: on the % scale 0 is the no-effect control and ±100 the full control effect; on all read-outs here: nearly all actives have a fitted effect of over 40% in size
Method in brief: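 Four patient lines of CD133+ GBM neurospheres were screened at several concentrations; hits were retested in those lines plus three slower-growing GBM lines, using 48-hour treatment and ATP-based viability.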

[9] = measured here: PEO1 parental Z-AUC
[10] = at 45.9 µM (top of the series), tumour line B
[11] = at 45.9 µM (top of the series), tumour line D
[12] = at 46.1 µM (top of the series), tumour line C

## CCOC(=O)N1CCN(C(=O)Cn2sc3nc(C)cc(C)c3c2=O)CC1
[1]
  Potency: inactive
[2]
  Potency: inactive

## C=CC(=O)Nc1cccc(C)c1Nc1ncc2cc(-c3c(Cl)c(OC)cc(OC)c3Cl)ccc2n1
[1]
  Potency: 14.6 µM (active)
[2]
  Potency: 9.2 µM (active)
[3]
  Potency: 3.66 µM (active)
[4]
  Potency: 4.11 µM (active)
[5]
  Potency: inactive
[6]
  Potency: inactive
[7]
  Z-AUC: -0.505 (inactive)
[7]; [9]
  Z-AUC: -0.983
[7]; measured here: PEO4 Z-AUC
  Z-AUC: -1.33

## COc1cc(OC)cc(N(CCNC(C)C)c2ccc3ncc(-c4cnn(C)c4)nc3c2)c1
[1]
  Potency: 10.3 µM (active)
[2]
  Potency: 18.4 µM (active)
[3]
  Potency: 11.8 µM (active)
[4]
  Potency: 10.5 µM (active)
[5]
  Potency: inactive
[6]
  Potency: inactive
[7]
  Z-AUC: -0.272 (inactive)
[7]; [9]
  Z-AUC: -0.0954
[7]; measured here: PEO4 Z-AUC
  Z-AUC: -0.145

## CC(C)=CCC/C(C)=C/CC/C(C)=C/CSc1ccccc1C(=O)O
[1]
  Potency: inactive
[2]
  Potency: inactive
[3]
  Potency: inactive
[4]
  Potency: inactive
[5]
  Potency: inactive
[6]
  Potency: 16.1 µM (active)
[7]
  Z-AUC: 0.993 (inactive)
[7]; [9]
  Z-AUC: 0.837
[7]; measured here: PEO4 Z-AUC
  Z-AUC: 0.897

## C=C1/C(=C\C=C2/CCC[C@]3(C)[C@@H]([C@H](C)OCCC(C)(C)O)CC[C@@H]23)C[C@@H](O)C[C@@H]1O
[8]; [10]
  activity, negative = cell killing: -19.1% (inactive)
[8]; [11]
  activity, negative = cell killing: -17.2% (inactive)
[8]; [12]
  activity, negative = cell killing: -27.4% (inactive)
[8]
  Potency: 25.1 µM (active)

## C[C@H]1COCCN1c1cc(C2(S(=O)(=O)C3CC3)CC2)nc(-c2ccc(NC(=S)NCCO)cc2)n1
[1]
  Potency: 0.103 µM (active)
[2]
  Potency: 0.731 µM (active)
[3]
  Potency: 0.059 µM (active)
[4]
  Potency: 0.0934 µM (active)
[5]
  Potency: inactive
[6]
  Potency: inactive
[7]
  Z-AUC: -1.32 (inactive)
[7]; [9]
  Z-AUC: -1.07
[7]; measured here: PEO4 Z-AUC
  Z-AUC: -1.96

## NCCNCCN
[8]; [10]
  activity, negative = cell killing: -28% (inactive)
[8]
  Potency: 28.2 µM (active)

## CN1CCC(c2c(O)cc(O)c3c(=O)cc(-c4ccccc4Cl)oc23)C1CO (stereo unspecified)
[1]
  Potency: 0.92 µM (active)
[2]
  Potency: 5.17 µM (active)
[3]
  Potency: 0.417 µM (active)
[4]
  Potency: 0.332 µM (active)
[5]
  Potency: inactive
[6]
  Potency: inactive
[7]
  Z-AUC: -0.419 (inactive)
[7]; [9]
  Z-AUC: -1.06
[7]; measured here: PEO4 Z-AUC
  Z-AUC: -0.725

## CCOC(=O)CCC(=O)O[C@H]1[C@H](O[C@@H]2[C@@H](C)[C@H](O[C@H]3C[C@@](C)(OC)[C@@H](O)[C@H](C)O3)[C@@H](C)C(=O)O[C@H](CC)[C@@](C)(O)[C@H](O)[C@@H](C)C(=O)[C@H](C)C[C@@]2(C)O)O[C@H](C)C[C@@H]1N(C)C
[8]; [10]
  activity, negative = cell killing: -6.36% (inactive)
[8]; [11]
  activity, negative = cell killing: -16.9% (inactive)
[8]; [12]
  activity, negative = cell killing: 1.07% (inactive)
[8]
  Potency: 35.5 µM (active)

## N[C@@H](C(=O)N[C@@H]1C(=O)N2C(C(=O)O)=C(CSc3cn[nH]n3)CS[C@H]12)c1ccc(O)cc1
[5]
  Potency: 18 µM (active)
[6]
  Potency: inactive
[8]; [10]
  activity, negative = cell killing: -1.12% (inactive)
[8]; [11]
  activity, negative = cell killing: -13.1% (inactive)
[8]; [12]
  activity, negative = cell killing: 10.5% (inactive)

## CNS(=O)(=O)c1ccc2c(c1)/C(=C/c1[nH]c3c(c1CCCN1CCN(C)CC1)CCCC3)C(=O)N2
[1]
  Potency: inactive
[2]
  Potency: inactive
[3]
  Potency: inactive
[4]
  Potency: 16.6 µM (active)
[5]
  Potency: inactive
[6]
  Potency: inactive
[7]
  Z-AUC: 0.43 (inactive)
[7]; [9]
  Z-AUC: 0.259
[7]; measured here: PEO4 Z-AUC
  Z-AUC: -0.147

## C#C[C@]1(OC(C)=O)CC[C@H]2[C@@H]3CCC4=CC(=O)CC[C@@H]4[C@H]3CC[C@@]21C
[2]
  Potency: 3.66 µM (active)
[5]
  Potency: inactive
[6]
  Potency: inactive
[8]; [10]
  activity, negative = cell killing: -16% (inactive)
[8]; [12]
  activity, negative = cell killing: -23.2% (inactive)
[8]
  Potency: 35.5 µM (active)

## C[N+]1(C)CCN(CC(O)(c2ccccc2)C2CCCCC2)CC1 (stereo unspecified)
[5]
  Potency: inactive
[8]; [10]
  activity, negative = cell killing: 4.18% (inactive)
[8]; [11]
  activity, negative = cell killing: -11.4% (inactive)
[8]; [12]
  activity, negative = cell killing: 3.68% (inactive)
